Data taken from the supplement of paper PMC10849652.
Of roughly 8,800 targets only a part is listed; those with a hit were picked by preference. About 0.5% of all pairs of compound and target were hits.

Key:
Experiment in all cases: log2 fold change, soluble protein after heating vs DMSO (PISA); higher = thermal stabilisation; K562 lysate, 10 uM; active = over 0.2 and 3.5 SD of the protein, either way, in both replicates (recomputed)
lapatinib = compound: CS(=O)(=O)CCNCc1ccc(-c2ccc3ncnc(Nc4ccc(OCc5cccc(F)c5)c(Cl)c4)c3c2)o1 [lapatinib]
In short: (§1)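 The values are log-two fold changes in thermal stability compared with solvent controls and come from duplicates. They were obtained by TMTpro 16plex LC-MS/MS, with channel sums equalised, on the supernatant after 21,000xg for 90 min. That supernatant came from crude K562 extract at 1 mg/mL protein treated with 10 μM compound for 30 min, heated for 3 min across 48°C-58°C, pooled and brought to 0.5% NP-40 at 4°C.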

pictilisib = compound: CS(=O)(=O)N1CCN(Cc2cc3nc(-c4cccc5[nH]ncc45)nc(N4CCOCC4)c3s2)CC1 [pictilisib]
In short: as §1

duvelisib = compound: C[C@H](Nc1ncnc2nc[nH]c12)c1cc2cccc(Cl)c2c(=O)n1-c1ccccc1 [duvelisib]
In short: as §1

tozasertib = compound: Cc1cc(Nc2cc(N3CCN(C)CC3)nc(Sc3ccc(NC(=O)C4CC4)cc3)n2)n[nH]1 [tozasertib]
In short: as §1

bafetinib = compound: Cc1ccc(NC(=O)c2ccc(CN3CC[C@H](N(C)C)C3)c(C(F)(F)F)c2)cc1Nc1nccc(-c2cncnc2)n1 [bafetinib]
In short: as §1

nilotinib = compound: Cc1cn(-c2cc(NC(=O)c3ccc(C)c(Nc4nccc(-c5cccnc5)n4)c3)cc(C(F)(F)F)c2)cn1 [nilotinib]
In short: as §1

[1] = compound: Cc1nc(Nc2n[nH]c3c2CN(C(=O)N[C@H](CN(C)C)c2ccccc2)C3(C)C)c2sccc2n1
In short: as §1

dasatinib = compound: Cc1nc(Nc2ncc(C(=O)Nc3c(C)cccc3Cl)s2)cc(N2CCN(CCO)CC2)n1 [dasatinib]
In short: as §1

[2] = compound: Cc1ncc(-c2ccnc(Nc3ccc(S(C)(=O)=O)cc3)n2)n1C(C)C
In short: as §1

[3] = compound: Cn1cc(-c2ccc3c(c2)CCN3C(=O)Cc2cccc(C(F)(F)F)c2)c2c(N)ncnc21
In short: as §1

tipifarnib = compound: Cn1cncc1[C@@](N)(c1ccc(Cl)cc1)c1ccc2c(c1)c(-c1cccc(Cl)c1)cc(=O)n2C [tipifarnib]
In short: as §1

[4] = compound: NC(=O)c1cnc(N[C@@H]2CCCC[C@@H]2N)nc1Nc1cccc(-n2nccn2)c1
In short: as §1

[5] = compound: C[C@H](C1=CC=C(C=C1)C(=O)NC2=C3C=CNC3=NC=C2)N
In short: as §1

gandotinib = compound: Cc1cc(Nc2cc(CN3CCOCC3)c3nc(C)c(Cc4ccc(Cl)cc4F)n3n2)n[nH]1 [gandotinib]
In short: as §1

[6] = compound: Cc1cccc(CC(=O)N2CCc3c2ccc(-c2cn(C)c4ncnc(N)c24)c3F)n1
In short: as §1

crizotinib = compound: C[C@@H](Oc1cc(-c2cnn(C3CCNCC3)c2)cnc1N)c1c(Cl)ccc(F)c1Cl [crizotinib]
In short: as §1

doramapimod = compound: Cc1ccc(-n2nc(C(C)(C)C)cc2NC(=O)Nc2ccc(OCCN3CCOCC3)c3ccccc23)cc1 [doramapimod]
In short: as §1

quisinostat = compound: Cn1cc(CNCC2CCN(c3ncc(C(=O)NO)cn3)CC2)c2ccccc21 [quisinostat]
In short: as §1

[7] = compound: NC(=O)Nc1cc(-c2cccc(F)c2)sc1C(=O)N[C@H]1CCCNC1
In short: as §1

[8] = compound: NC1(c2ccc(-c3nc4ccn5c(=O)[nH]nc5c4cc3-c3ccccc3)cc2)CCC1
In short: as §1

Measured: log2 fold change

NAA16 (UniProt Q6N069)
inactive: lapatinib 0.048 | pictilisib -0.108 | duvelisib 0.029 | tozasertib -0.016 | bafetinib 0.022 | nilotinib 0.068 | [1] -0.139 | dasatinib -0.042 | [2] 0.039 | [3] 0.071 | tipifarnib -0.015 | [4] 0.08

ORC3 (UniProt Q9UBD5)
inactive: lapatinib 0.213 | [5] 0.129 | gandotinib -0.311 | [6] 0.082 | nilotinib 0.038 | [1] -0.062 | [2] 0.059 | tipifarnib -0.084 | [4] -0.053

MYO9A isoform 4 (UniProt B2RTY4)
inactive: lapatinib -0.027 | pictilisib 0.022 | crizotinib -0.03 | [5] -0.014 | duvelisib -0.019 | gandotinib -0.044 | doramapimod 0.005 | bafetinib -0.103 | [6] 0.036 | nilotinib 0.059 | [1] -0.044 | dasatinib -0.176 | [2] 0 | [3] 0.052 | quisinostat -0.074 | tipifarnib -0.005 | [7] 0.112 | [4] 0.039 | [8] -0.112

NR2F2 (UniProt P24468)
Chain of UniProt P24468 (P24468 whole entry, looked up): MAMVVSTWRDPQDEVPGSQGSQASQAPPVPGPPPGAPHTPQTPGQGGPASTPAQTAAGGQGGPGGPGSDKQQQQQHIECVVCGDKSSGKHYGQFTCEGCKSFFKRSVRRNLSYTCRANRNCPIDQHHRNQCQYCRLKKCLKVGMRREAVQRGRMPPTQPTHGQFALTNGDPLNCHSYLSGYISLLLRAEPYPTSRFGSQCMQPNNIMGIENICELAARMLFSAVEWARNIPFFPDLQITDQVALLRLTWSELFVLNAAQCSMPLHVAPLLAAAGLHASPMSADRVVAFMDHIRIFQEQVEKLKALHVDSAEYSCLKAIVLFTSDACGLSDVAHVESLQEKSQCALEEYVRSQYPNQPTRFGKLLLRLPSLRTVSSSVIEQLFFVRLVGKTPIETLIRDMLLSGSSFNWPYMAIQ
inactive: lapatinib 0.06 | pictilisib 0.072 | crizotinib -0.022 | [5] -0.163 | duvelisib -0.046 | gandotinib -0.153 | doramapimod -0.005 | bafetinib 0.037 | [6] -0.023 | nilotinib -0.063 | [1] 0.107 | dasatinib -0.027 | [2] -0.125 | [3] -0.006 | quisinostat -0.024 | tipifarnib 0.034 | [7] 0.125 | [4] 0.024 | [8] 0.029

NUB1 isoform 2 (UniProt Q9Y5A7)
inactive: crizotinib 0.015 | doramapimod 0.063 | quisinostat 0.205 | [7] -0.019

NR2C2 isoform 2 (UniProt P49116)
inactive: lapatinib -0.014 | pictilisib -0.025 | crizotinib -0.004 | [5] 0.064 | duvelisib -0.014 | gandotinib -0.079 | tozasertib -0.005 | doramapimod -0.004 | bafetinib 0.145 | [6] -0.025 | dasatinib -0.033 | [3] 0.064 | quisinostat -0.054 | [7] 0.04 | [4] -0.025 | [8] -0.048

MYH6 (UniProt P13533)
Chain of UniProt P13533 (P13533 whole entry, looked up): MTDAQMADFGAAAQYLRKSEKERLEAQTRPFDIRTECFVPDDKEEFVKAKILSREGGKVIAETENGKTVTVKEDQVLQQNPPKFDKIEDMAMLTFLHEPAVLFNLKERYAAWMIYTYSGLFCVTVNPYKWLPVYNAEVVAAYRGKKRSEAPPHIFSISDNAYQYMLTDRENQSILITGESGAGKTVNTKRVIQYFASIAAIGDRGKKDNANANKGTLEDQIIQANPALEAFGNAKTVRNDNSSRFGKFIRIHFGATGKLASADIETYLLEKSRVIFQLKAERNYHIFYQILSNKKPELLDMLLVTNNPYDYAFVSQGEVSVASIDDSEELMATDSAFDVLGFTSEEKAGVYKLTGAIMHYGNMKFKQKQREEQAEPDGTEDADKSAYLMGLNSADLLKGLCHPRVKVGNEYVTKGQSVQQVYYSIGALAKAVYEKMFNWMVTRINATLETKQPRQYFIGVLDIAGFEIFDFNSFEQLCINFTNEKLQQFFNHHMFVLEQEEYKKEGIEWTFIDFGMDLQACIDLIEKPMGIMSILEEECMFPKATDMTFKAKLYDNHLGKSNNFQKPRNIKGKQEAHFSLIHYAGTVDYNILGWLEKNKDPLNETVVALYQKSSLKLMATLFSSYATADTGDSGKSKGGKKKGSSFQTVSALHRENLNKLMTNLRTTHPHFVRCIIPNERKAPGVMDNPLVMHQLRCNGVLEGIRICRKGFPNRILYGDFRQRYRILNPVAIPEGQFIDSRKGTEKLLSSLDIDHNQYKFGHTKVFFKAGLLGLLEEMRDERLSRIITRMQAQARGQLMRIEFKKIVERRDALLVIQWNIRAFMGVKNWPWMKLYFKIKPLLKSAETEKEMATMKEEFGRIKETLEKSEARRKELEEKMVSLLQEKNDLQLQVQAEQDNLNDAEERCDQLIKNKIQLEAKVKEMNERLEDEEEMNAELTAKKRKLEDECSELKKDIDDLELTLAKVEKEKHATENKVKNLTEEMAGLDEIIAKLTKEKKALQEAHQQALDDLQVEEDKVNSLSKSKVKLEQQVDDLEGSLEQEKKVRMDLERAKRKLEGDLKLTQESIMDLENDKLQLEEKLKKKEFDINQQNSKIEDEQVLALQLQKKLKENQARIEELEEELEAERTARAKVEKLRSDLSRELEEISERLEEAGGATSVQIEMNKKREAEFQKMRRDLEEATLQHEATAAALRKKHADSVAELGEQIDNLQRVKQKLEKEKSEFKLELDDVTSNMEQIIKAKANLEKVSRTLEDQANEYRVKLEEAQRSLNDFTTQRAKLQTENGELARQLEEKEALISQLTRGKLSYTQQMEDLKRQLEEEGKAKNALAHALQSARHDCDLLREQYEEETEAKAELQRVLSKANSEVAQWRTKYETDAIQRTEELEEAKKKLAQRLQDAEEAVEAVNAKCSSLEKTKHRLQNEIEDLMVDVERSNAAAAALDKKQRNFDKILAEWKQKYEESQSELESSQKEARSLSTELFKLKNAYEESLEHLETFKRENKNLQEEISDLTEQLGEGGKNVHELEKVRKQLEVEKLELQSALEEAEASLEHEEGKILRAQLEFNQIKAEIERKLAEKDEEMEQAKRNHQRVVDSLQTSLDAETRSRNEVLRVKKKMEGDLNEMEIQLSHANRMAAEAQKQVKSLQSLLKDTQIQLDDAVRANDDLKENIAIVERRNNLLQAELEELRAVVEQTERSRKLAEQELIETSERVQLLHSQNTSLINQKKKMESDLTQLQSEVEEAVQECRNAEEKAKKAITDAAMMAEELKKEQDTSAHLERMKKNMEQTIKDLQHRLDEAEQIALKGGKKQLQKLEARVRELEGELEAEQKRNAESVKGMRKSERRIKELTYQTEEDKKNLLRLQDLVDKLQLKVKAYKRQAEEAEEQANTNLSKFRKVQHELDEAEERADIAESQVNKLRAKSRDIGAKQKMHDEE
active: pictilisib -1.52
inactive: lapatinib -0.111 | crizotinib -0.097 | tozasertib 0.009 | doramapimod -0.245 | bafetinib -0.132 | quisinostat -0.007 | [7] 0.082 | [4] 0.092 | [8] -0.114

PARD3B (UniProt Q8TEW8)
Chain of UniProt Q8TEW8 (Q8TEW8 whole entry, looked up): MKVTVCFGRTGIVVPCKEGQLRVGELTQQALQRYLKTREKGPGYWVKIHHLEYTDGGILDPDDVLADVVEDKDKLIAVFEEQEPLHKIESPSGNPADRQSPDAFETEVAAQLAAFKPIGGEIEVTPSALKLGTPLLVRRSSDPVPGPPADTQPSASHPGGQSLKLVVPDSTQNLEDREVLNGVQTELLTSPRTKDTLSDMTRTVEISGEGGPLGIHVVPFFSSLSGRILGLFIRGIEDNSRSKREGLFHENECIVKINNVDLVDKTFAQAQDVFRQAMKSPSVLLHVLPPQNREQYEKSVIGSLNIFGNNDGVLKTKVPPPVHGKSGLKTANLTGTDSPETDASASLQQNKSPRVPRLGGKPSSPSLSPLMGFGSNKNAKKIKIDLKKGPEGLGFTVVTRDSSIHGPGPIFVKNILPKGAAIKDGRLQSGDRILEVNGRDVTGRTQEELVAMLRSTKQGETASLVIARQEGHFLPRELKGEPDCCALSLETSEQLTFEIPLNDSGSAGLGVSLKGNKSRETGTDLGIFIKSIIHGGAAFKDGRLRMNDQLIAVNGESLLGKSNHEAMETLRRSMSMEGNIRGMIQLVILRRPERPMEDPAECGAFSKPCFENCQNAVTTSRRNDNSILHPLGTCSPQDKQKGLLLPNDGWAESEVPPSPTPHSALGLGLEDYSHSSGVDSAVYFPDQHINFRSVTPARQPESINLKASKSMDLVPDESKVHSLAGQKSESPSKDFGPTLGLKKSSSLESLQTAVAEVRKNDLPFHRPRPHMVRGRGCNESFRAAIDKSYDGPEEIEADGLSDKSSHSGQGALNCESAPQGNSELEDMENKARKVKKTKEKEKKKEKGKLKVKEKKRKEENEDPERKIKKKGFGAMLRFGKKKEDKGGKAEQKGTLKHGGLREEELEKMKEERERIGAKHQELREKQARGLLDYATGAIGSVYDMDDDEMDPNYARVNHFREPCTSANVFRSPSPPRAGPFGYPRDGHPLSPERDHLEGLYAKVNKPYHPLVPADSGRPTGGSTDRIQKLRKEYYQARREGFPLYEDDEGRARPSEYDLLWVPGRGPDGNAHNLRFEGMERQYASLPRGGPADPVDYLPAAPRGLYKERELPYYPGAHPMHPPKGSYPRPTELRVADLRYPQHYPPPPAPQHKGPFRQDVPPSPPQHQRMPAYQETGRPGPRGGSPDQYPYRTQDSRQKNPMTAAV
inactive: [5] -0.197 | duvelisib 0.024 | gandotinib 0.074 | [6] 0.042 | dasatinib 0.051 | [3] -0.095 | [8] 0.174

NDUFAF5 (UniProt Q5TEU4)
active: duvelisib -0.286
inactive: lapatinib 0.002 | pictilisib -0.02 | crizotinib -0.044 | [5] -0.212 | gandotinib 0.026 | tozasertib 0.068 | doramapimod 0.129 | bafetinib -0.019 | [6] -0.061 | dasatinib 0.02 | [3] -0.061 | quisinostat -0.078 | [7] 0.114 | [4] -0.034 | [8] -0.042

NR3C1 isoform 3 (UniProt P04150)
Chain of UniProt P04150 (P04150 whole entry, looked up): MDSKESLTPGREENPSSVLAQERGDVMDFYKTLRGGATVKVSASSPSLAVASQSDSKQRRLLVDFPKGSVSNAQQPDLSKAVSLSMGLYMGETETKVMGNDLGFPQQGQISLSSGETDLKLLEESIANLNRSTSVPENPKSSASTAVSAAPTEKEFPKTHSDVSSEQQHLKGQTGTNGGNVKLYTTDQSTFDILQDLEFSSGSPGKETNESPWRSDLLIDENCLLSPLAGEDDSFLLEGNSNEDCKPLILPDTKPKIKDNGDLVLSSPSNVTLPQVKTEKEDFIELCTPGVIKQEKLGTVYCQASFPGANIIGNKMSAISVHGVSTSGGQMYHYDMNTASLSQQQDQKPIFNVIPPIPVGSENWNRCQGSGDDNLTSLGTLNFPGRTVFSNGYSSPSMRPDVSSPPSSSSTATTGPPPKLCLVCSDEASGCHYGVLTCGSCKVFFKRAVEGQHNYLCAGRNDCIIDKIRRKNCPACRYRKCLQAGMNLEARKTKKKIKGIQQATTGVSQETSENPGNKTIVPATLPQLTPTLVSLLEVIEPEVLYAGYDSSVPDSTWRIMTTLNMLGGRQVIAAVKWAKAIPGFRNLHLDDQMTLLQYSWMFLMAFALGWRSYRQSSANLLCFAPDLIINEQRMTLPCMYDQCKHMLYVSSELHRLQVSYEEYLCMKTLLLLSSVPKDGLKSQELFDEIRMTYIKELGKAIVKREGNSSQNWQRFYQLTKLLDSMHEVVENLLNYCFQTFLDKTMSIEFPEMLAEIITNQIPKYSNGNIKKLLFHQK
inactive: pictilisib -0.26 | crizotinib 0.012 | [5] 0.057 | duvelisib 0.046 | gandotinib -0.091 | tozasertib 0.012 | doramapimod -0.005 | bafetinib -0.027 | [6] 0.073 | nilotinib -0.021 | [1] -0.069 | dasatinib -0.042 | [2] 0.044 | [3] -0.014 | quisinostat -0.032 | tipifarnib -0.038 | [7] 0.035 | [4] 0.03 | [8] -0.021

PAPOLG (UniProt Q9BWT3)
Chain of UniProt Q9BWT3 (Q9BWT3 whole entry, looked up): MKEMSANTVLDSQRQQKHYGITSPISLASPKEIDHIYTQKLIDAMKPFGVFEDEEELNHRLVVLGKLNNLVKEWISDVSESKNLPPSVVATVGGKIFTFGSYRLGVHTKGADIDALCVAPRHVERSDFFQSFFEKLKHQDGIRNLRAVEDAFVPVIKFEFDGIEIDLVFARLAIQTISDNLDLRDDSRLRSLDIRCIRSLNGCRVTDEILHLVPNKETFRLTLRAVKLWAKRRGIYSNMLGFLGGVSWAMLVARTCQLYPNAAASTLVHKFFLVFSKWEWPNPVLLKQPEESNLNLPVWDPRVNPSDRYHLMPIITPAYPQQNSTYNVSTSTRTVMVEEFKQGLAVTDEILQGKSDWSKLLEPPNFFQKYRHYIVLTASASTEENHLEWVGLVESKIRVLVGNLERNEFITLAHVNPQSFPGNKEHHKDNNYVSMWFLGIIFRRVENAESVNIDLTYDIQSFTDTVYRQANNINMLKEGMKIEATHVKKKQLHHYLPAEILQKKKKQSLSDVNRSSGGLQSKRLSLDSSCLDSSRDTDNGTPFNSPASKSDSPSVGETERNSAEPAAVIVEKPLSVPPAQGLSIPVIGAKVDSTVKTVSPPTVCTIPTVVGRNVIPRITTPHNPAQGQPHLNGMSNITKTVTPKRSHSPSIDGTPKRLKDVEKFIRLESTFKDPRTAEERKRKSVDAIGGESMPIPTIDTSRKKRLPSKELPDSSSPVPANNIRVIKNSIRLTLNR
inactive: crizotinib -0.139 | [5] -0.026 | duvelisib 0.02 | gandotinib -0.002 | tozasertib -0.027 | doramapimod 0.017 | [6] 0.067 | nilotinib 0.025 | [1] -0.025 | dasatinib -0.023 | [2] 0.031 | [3] 0.079 | quisinostat -0.056 | tipifarnib 0.079 | [7] -0.054 | [8] 0.445
